Results: the supplement of paper PMC12632987

B1: GBRAPL2_63_7399 (protein)
chain: SAAKKALEALLEHAILDLDTAERLDKALENEKDEEKLRKALVEAILDINPEATEEEAERMADLLLELAKKSEAALKEAVRALSTMDLPEALAFLEALVAA
B2: GBRAPL2_54_7377 (protein)
chain: MKKVEITIDYIVEGDEEELKRVREVLEKELEKMEKELKEKFNAKTEVSVEVEDGVLTVTVDVIVDEKDVDKVIDLALKTAEEVSKKTGVKVNVVIGIKEL
B3: GBRAPL2_63_7405 (protein)
chain: MTAKKVLEALLRHAILPLDTAERLDEALENEEDEEKLRETLVEAILDIRPELTPEEAEYVAEKLLALAEQSEERLAEAVRALTTLSKEEFLARLDELVAE
B4: GBRAPL2_54_7379 (protein)
chain: MKIVEVEITYLATGNEEELKKVEEVAKKKVEEFKKELEEKYGAKTTTSVEIEDGVLSYTVTVITKEENLDEVIDKALEMAKEIEKETGVKVSVVIGTKEL
B5: GBRAPL2_63_7391 (protein)
chain: SLADKTAALLSRLGAVPLELAEAWEAAAAALTDVAAFAEAAAAAAAAINPRIDAERQAILEEAIRRALTEDDPLAVEIVSAIINNEPDEEIRALWKKLLA
B6: GBRAPL2_54_7388 (protein)
chain: MKKIRITVDFIAEGNDEELAKVEKVLLEELEKFKKELKEKFNAKTEISVERENGVLTITVDVITEEKDVDEVIDLADEVAKEVEKKTGVKVSVVIGIEEL
B7: GBRAPL2_54_7390 (protein)
chain: LVEVELILIVSGELPEEEIERIEELLKEKTEELLKKHSDKIEKILRFEREREDGVVLISVELLVKEEYKEEVIDELIKIAEEIREESGVEIKSVIAESSD
B8: GBRAPL2_54_7385 (protein)
chain: MTKVLVEIDFLVEGDEEELAEVEKVLLEEIEKMKKELKEKYGAEVTVEVEREDGRLLVTVTVLTPKEAVDDVIDLAEKMRDEVEAKTGVKVHVVIGIEEL
B9: GBRAPL2_63_7397 (protein)
chain: MTAKKVLEIILREAILDLETAEKLEEALKNEKTEEALREALVEAILDMRPDLTEEEAEEIVDLLLELQKKSEELAREGVRALSTLDNEEALAYLKELVAK
B10: GBRAPL2_54_7386 (protein)
chain: MKKVNITIDFVAEGDPETLAKVEEVAEKEIEKMEEELKEKYGAETERSVEREDGVLTVTVDVTVPEEAVDDVIDLALETAERISKETGVKVSVVIGAEEL
B11: GBRAPL2_63_7393 (protein)
chain: STWARVLRLILEHATIDLETAERLEAALESNASDEELFATLVEALQDIRPELTPEQARDIAAKLARLAERSEALAAEAVRRLDTMSLEEFLAHLDALVAA
B12: GBRAPL2_54_7383 (protein)
chain: AKKIEIEIDYIVEGDKESLEKVKKVFTELSKKMAEELKEKYGAETKIEFEEENGVLTGTITVITDESHVDEVIDRALELKKEIEKKTGLKVNVVIGIKEL
B13: GBRAPL2_63_7401 (protein)
chain: SSVEKVLKTLLEYAVLDLDTAEKIDKALENNESDEELFKTLVEAIKDIRPDLTEEEAEEIAKLLIELAKKSEELLKEAVRKLDTMENEEFIKYLKELVEK
B14: GBRAPL2_63_7394 (protein)
chain: SAARKVLEALLEHAIIDLETAERLEKALEEAKSEEELRKTLVEALLDMIPELTEEEAEELADMLIELAKKSEELLKEAILALQTLSKEEALAKLKALVAE
B15: GBRAPL2_63_7403 (protein)
chain: SEVEKVLKAILEYATLDLDTAERIDKALESNLSEEELFEVLVETIKDINPELTDEEAEKIAELLIELAKQSEEKLKEAVRKLQTMENEEFIAYLEELVKE
B16: GBRAPL2_54_7382 (protein)
chain: AKKVRITIEFIVEGNEEELEKVKKVAKELSEELAKELKEKYGATSSISFEEENGVLTITIDVITDESAVDDVIDRALELKEEIEKKTGLKVSVVIGIEYL
B17: GBRAPL2_63_7400 (protein)
chain: SAAKKALEALLEHAILDLETAERLEKALEEETDEEKLYEALVEAILDLNPEATREQAEEIADLLIELAKQSEAALKAAVRALSTVPLEEALAFLRAAVAA
B18: GBRAPL2_54_7376 (protein)
chain: MKKVEIEIDYIVEGDPAELARVEAVLKKELAEMEKTLKSKFNAKTTVSSEVEDGVLTTTVTVITDESHVDEVIDLALETAERVSAETGVKVSVVIGIKEL
B19: GBRAPL2_54_7389 (protein)
chain: MKMIEIVIDYIAEGDDEELDKVEEVLLELLEEFKKELKEKYGATVEVSVEREDGVLTVTVTVIVKEEDVDDVIDLADKVAKEVEAKTGVKVSLVIGIKEL
B20: GBRAPL2_54_7373 (protein)
chain: MTKVLIEATFIAEGTPEELAEVRKVALEELEKLKKELKEKFGAESKISSEEEDGVLSVTVEITTEKENLDEVLDLLEETRERIAERTGRPVSLVIGIKEL
B21: GBRAPL2_54_7374 (protein)
chain: MKKVEITIDYVVEGNEEELEKVEKVLKKELEELKKKLESEFNAKTKISVERENGVLTIEVDVITDEKDVDKVIDLALETAKKVSEKTGVKVSVVIGIKEL
B22: GBRAPL2_63_7392 (protein)
chain: SLLDKVLKLLSRLGPVPLDLAERFEELAEELSDEEELAKAIAEAVQEDNPHIDEERRKILEEAILKALTEDSEIAIKIASAIINGAPMEEIEKLLEELKK
B23: GBRAPL2_54_7381 (protein)
chain: AKKVEIVADFIVEGTPEELAKVEKVATELSKKLAEELAAKYGATSTLSFEREDGVLLLTVTIVTDESAVDDVLDRLEELRDEIEKRTGVKVNLVIGIKEL
B24: GBRAPL2_63_7395 (protein)
chain: SAAARVLRALLEHAIVDLETAERIEEALATEKSAEALRETLVAALLDMIPELTEEEARELAAALEALARRSPELLREALRALQTLSLEEARARLAALLAA
B25: GBRAPL2_54_7378 (protein)
chain: MKIVEVEVDYIAQGNDEELEKVEKVAKEELAKLTEELAKKYGAKTTTSVEREDGVLSVTLTVIVKESDLDAVIDLALETAKRIEEKTGVKVSVVIGTKEL
B26: GBRAPL2_63_7398 (protein)
chain: MLAKKVLEALLENAILPLDLAEELEKALETLKTEEELRETLVKAILELNPELTEEEAEEIVDLLIELAKKSEELLKEGVRALSTLDNETAKEYLKKLVAE
B27: GBRAPL2_54_7387 (protein)
chain: MKIIEIEIDYIAEGDDETLDKVEKVALEEIEKLKKELKEKYGAETEIEVEREDGVLSVTVTVITKEENVDEVIDLAEETAKEISEKTGIKVSVVIGLKEL
B28: GBRAPL2_54_7375 (protein)
chain: MKKVEIEIDYIVEGNEEELKKVREVLKKELEKMKKELEEKFNATVEVSEEYENGVLTVTVKVIVDEEHVDEVIDLALETAERVSKETGVKVNVVIGIKEL
B29: GBRAPL2_63_7396 (protein)
chain: MIAKKVLEILLREAILDLETAEELEKALEEEKTEEELRKALVKAILDLNPDLTEEEAEEIVELLLELAKKSEELARKAVRALSTLDNEEAFAFIKKLVAE
B30: GBRAPL2_63_7402 (protein)
chain: SAVERVLRTLLEHAVLDLDTAERLEKALESNLSDEELFKTLVEAIKDINPELTEEEAERVARLLIALAEQSEALLVEAVRQLSTLENEEFLALLEALVAA
B31: GBRAPL2_54_7380 (protein)
chain: MKKVLITGEFIVEGDEESLEKVKKVAEEKSKELSEELKKKYGAESTISFEEEDGVLYITIDIITDEEAVDDVIDKLEELKKEIEKETGLKVSLVIGIEYL
B32: GBRAPL2_63_7404 (protein)
chain: SSAEKVLKTLLEYATLDLDTAERLEEALESNASEEELREALVEAIKDIRPDLTEEEAERVADLLIELAKQSEELLKEAVRDLDTLENDEFLKRLEELVAA

Biological target: GABARAPL2, P60520
Assay: median log2 fold change of GCK-ALFA target abundance (FLAG IP / Myc IP barcode read proportion) (log2 ratio); each designed protein is fused to an ALFA-tag nanobody in HEK293 cells to bring the named protein to FLAG-tagged glucokinase (GCK); Myc marks an untargeted standard; higher = target protein stabilised (more abundant)
Settings: target protein: 3xFLAG-MCP-GCK-ALFA reporter; HEK293 landing pad (RPLP)
In short: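 HEK293 landing-pad cells received a recombined binder library fused to the ALFA nanobody and were induced with 2 μg mL^−1 doxycycline, then transfected with a plasmid encoding a FLAG-tagged target and a Myc-tagged standard. Lysates were collected after 48 h for anti-FLAG and anti-Myc immunoprecipitation, and the circular RNA barcodes were reverse transcribed, amplified and sequenced. Target abundance for each binder is the median log2 ratio of FLAG to Myc barcode read proportions. Barcodes had to reach a proportion of at least 10^−7 in both replicates, each binder needed at least 3 barcodes per replicate, a pseudocount of 10^−6 was applied, and the two replicates were pooled.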

GABARAPL2, P60520, sequence (P60520 whole entry, the tested form may be a part): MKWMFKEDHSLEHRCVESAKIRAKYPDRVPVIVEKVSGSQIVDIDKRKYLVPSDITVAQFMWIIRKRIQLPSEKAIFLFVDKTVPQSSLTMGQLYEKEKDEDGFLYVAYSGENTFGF

| Binder | median log2 fold change |
| --- | --- |
| B1 | -0.0717 |
| B2 | -0.193 |
| B3 | -0.247 |
| B4 | -0.192 |
| B5 | 0.206 |
| B6 | -0.363 |
| B7 | -0.0228 |
| B8 | 0.154 |
| B9 | 0.0233 |
| B10 | -0.458 |
| B11 | 0.216 |
| B12 | -0.128 |
| B13 | 0.131 |
| B14 | 0.071 |
| B15 | -0.012 |
| B16 | 0.121 |

| Binder | median log2 fold change |
| --- | --- |
| B17 | -0.0605 |
| B18 | -0.212 |
| B19 | -0.265 |
| B20 | 0.0324 |
| B21 | -0.179 |
| B22 | 0.0699 |
| B23 | -0.18 |
| B24 | 0.00583 |
| B25 | -0.111 |
| B26 | 0.0619 |
| B27 | -0.429 |
| B28 | -0.389 |
| B29 | 0.0814 |
| B30 | 0.0388 |
| B31 | 0.0537 |
| B32 | 0.0151 |
